KDM4E inh = blocks human JMJD2E demethylase activity; B2RXH2; JMJD2E catalytic domain, FDH-coupled NADH fluorescence (FDH is formaldehyde dehydrogenase); Potency, µM (top dose mostly 57.1 µM), for inactives: top-dose activity change, negative = inhibition, most hits filed as inhibitors; actives 1.6% (n = 230,000); active means well fitted inhibition curve with a large enough effect, not every such curve was filed as active; inconclusive means small, poorly fitted or top-dose-only effect, or another doubt; inactive means no such curve, though single readings can be large or run the other way;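 further: potency means the concentration at half of the fitted maximal effect; 0% = wells with enzyme and -100% = buffer wells without enzyme; nearly all actives have a fitted effect of over 50% in size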
hERG WT inh = KCNH2 (human, wildtype) channel inhibition | Q12809 | activity change, % at 1.84 µM | actives 0.37% (n = 340,000) | U2OS, BacMam KCNH2, thallium flux FluxOr; hits give low values;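 active means maximum activity change below -70%; inconclusive means maximum activity change between -70% and -50%; inactive means maximum activity change above -50%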
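U2OS cells transduced with wild-type KCNH2 virus are loaded with FluxOr dye for 45 min, and thallium flux is measured in kinetic reads before and after stimulation buffer. Rate constants are normalized to DMSO controls.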
Six1-Eya2 inh = blocks human Six1 binding to Eya2; Q15475+O00167; AlphaScreen GST-Six1/His-Eya2 binding, biochemical; hits give low values; activity change, % (no concentration beside the values); actives 0.56% (n = 360,000); AID 651725
Target sequence (O00167 whole entry, looked up): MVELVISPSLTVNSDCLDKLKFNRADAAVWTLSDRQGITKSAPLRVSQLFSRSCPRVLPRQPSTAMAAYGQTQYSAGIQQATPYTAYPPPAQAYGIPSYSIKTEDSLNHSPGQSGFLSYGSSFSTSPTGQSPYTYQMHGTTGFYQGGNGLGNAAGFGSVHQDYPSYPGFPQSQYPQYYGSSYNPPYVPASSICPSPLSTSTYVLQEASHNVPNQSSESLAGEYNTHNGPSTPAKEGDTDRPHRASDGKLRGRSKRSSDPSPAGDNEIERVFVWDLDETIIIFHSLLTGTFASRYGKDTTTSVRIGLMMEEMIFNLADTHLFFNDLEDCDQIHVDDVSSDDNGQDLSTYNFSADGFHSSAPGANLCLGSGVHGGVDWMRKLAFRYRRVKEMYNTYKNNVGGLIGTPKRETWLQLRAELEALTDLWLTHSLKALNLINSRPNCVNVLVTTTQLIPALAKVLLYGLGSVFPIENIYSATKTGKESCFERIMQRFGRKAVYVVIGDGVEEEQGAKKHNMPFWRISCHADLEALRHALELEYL
Target sequence (Q15475 whole entry, looked up): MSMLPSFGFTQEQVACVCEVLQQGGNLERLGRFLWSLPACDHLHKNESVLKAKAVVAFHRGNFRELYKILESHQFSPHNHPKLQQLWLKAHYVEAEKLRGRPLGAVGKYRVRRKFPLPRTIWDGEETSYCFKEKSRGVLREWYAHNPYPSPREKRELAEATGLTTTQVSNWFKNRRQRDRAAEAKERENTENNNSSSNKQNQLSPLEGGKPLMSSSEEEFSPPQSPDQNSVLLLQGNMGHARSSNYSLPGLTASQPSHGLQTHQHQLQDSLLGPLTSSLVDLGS
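AlphaScreen with GST-Six1 and His-Eya2 (5X mix: 250 nM and 500 nM), glutathione donor and nickel acceptor beads; buffer 50 mM Tris pH 8.0, 300 mM NaCl, 1 mM TCEP; 1 h at 37 C in the dark.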
CtBP-E1A blk = CtBP/E1A binding inhibition; AlphaScreen GST-E1A/His-CtBP binding, 1536-well; hits give low values; activity change, % (test concentration not listed); actives 0.49% (n = 340,000)
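Protein mix (5X: 125 nM each GST-E1A, His-CtBP) was incubated with pinned compound 2 h at 37 deg C in dark, in 50 mM Tris pH 8.0 buffer with 300 mM NaCl. Glutathione donor and nickel acceptor beads followed; AlphaScreen signal read after 1 h.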
KCNH2 3.1 block = KCNH2 3.1 (human) potassium channel inhibition | actives 0.95% (n = 340,000) | AID 720553 | U2OS KCNH2 3.1, thallium flux FluxOr; hits give low values | activity change, % (tested at about 1.8 µM);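 active means maximum activity change below -70%; inconclusive means maximum activity change from -70% to -50%; inactive means maximum activity change above -50%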;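 further: thallium influx rate constant from kinetic fluorescence after stimulation buffer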
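Measured as rate of thallium-driven FluxOr signal in transduced U2OS cells carrying the 3.1 channel, read kinetically for 2 min upon stimulation; values are rate constants scaled to DMSO control wells.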
Numbers without * were called inactive. Shown are actives, neighbours in structure and some others; about 2% of the full set was active somewhere. Unless noted, no stated cut-off is given here; in the data, active means activity change below about -65%; inconclusive means mostly about -30% to -63%; inactive means weaker than that. Unless noted, on the % scale 0 is the no-effect control and ±100 the full control effect.

For N#Cc1ccc(C23CC4(C2)[C@H](CN(P(=O)(c2ccccc2)c2ccccc2)[C@@H]4c2ccccc2)C3c2ccc(Cl)nc2)cc1 (stereo partly specified) the results were KDM4E inh -28%, hERG WT inh -12, Six1-Eya2 inh -12, CtBP-E1A blk -3 and KCNH2 3.1 block -33.
Screening O=C(/C=C/c1ccc(Cl)c([N+](=O)[O-])c1)Nc1cccc(NC(=O)c2ccco2)c1 returned KDM4E inh -3%, Six1-Eya2 inh -6 and KCNH2 3.1 block -14.
For CCOc1ccc(-c2[nH]nc3c2C(c2ccc4c(c2)OCO4)C(C#N)=C(N)O3)cc1OC (stereo unspecified) the results were KDM4E inh -7%, hERG WT inh -6, Six1-Eya2 inh 2, CtBP-E1A blk -3 and KCNH2 3.1 block 14.
`Clc1ccc(/C(Cc2nc3ccccc3[nH]2)=N\Nc2ccccc2)cc1` gave KDM4E inh 22µM*, hERG WT inh 0, Six1-Eya2 inh -16, CtBP-E1A blk -10 and KCNH2 3.1 block -102*.
For CC(C)Cn1cnc2c1c(=O)[nH]c(=O)n2Cc1ccccc1 the results were hERG WT inh -2, Six1-Eya2 inh 6 and KCNH2 3.1 block -82*.
`Oc1c(C(c2ccccn2)N2CCC(Cc3ccccc3)CC2)cc(Cl)c2cccnc12` (stereo unspecified) gave KDM4E inh inconclusive, hERG WT inh -3, Six1-Eya2 inh -88*, CtBP-E1A blk -68* and KCNH2 3.1 block 4.
For COCOCCn1cc(CN2CCS(=O)(=O)N(Cc3ccc(-c4ccc(Cl)cc4)cc3)C(CC(C)C)C2=O)nn1 (stereo unspecified) the results were hERG WT inh -6, Six1-Eya2 inh 0, CtBP-E1A blk -2 and KCNH2 3.1 block -12.
Cc1cc(NC(=O)c2ccc(Cn3nc(C)c(Br)c3C)o2)no1 was read as KDM4E inh 5%, hERG WT inh 14, Six1-Eya2 inh -70*, CtBP-E1A blk -29 and KCNH2 3.1 block 8.
COc1cc([N+](=O)[O-])cc(/C=N/NC(=O)C(C)Nc2cccc3ccccc23)c1O (stereo unspecified) was read as KDM4E inh 4.5µM*, hERG WT inh -5, Six1-Eya2 inh inconclusive, CtBP-E1A blk inconclusive and KCNH2 3.1 block 3.
O=P(c1ccccc1)(c1ccccc1)C(O)c1ccncc1 (stereo unspecified) was read as KDM4E inh inconclusive, hERG WT inh -4, Six1-Eya2 inh 6, CtBP-E1A blk 8 and KCNH2 3.1 block 9.
CS(=O)(=O)Nc1ccc(-c2ccc(/C=C3\SC(N)=NC3=O)o2)cc1 was read as hERG WT inh -9, Six1-Eya2 inh inconclusive, CtBP-E1A blk -68* and KCNH2 3.1 block 9.
`S=c1nc(-c2ccc(Br)cc2)[nH]c2ccccc12` gave KDM4E inh -2%, hERG WT inh -141*, Six1-Eya2 inh 2, CtBP-E1A blk 0 and KCNH2 3.1 block 31.
Screening c1ccc(-c2nc(-c3ccccn3)no2)cc1 returned KDM4E inh 0%, hERG WT inh 3, Six1-Eya2 inh 0, CtBP-E1A blk -25 and KCNH2 3.1 block 6.
For CN1CCN(c2ccc(NC(=S)NC(=O)c3cccc4ccccc34)cc2)CC1 the results were hERG WT inh 17, Six1-Eya2 inh inconclusive and KCNH2 3.1 block -79*.
`O=C(CC1SC(=Nc2ccc(OC(F)F)cc2)N(CCN2CCOCC2)C1=O)Nc1ccc(F)cc1F` (stereo unspecified) gave KDM4E inh 4%, hERG WT inh -101*, Six1-Eya2 inh -5, CtBP-E1A blk 4 and KCNH2 3.1 block -114*.
Screening Cc1cccc(C2c3[nH]c4ccccc4c3CCN2Cc2cccn2-c2ncccn2)c1 (stereo unspecified) returned KDM4E inh 32µM*, hERG WT inh inconclusive, Six1-Eya2 inh inconclusive, CtBP-E1A blk -12 and KCNH2 3.1 block inconclusive.
Screening CN1CCc2cc(O)c(O)cc2C(c2ccccc2)C1 (stereo unspecified) returned KDM4E inh 20µM*, hERG WT inh 43, Six1-Eya2 inh 3, CtBP-E1A blk -1 and KCNH2 3.1 block -6.
`CCOc1ccc(S(=O)(=O)Nc2cc(SCC(=O)O)c(O)c3ccccc23)cc1` gave hERG WT inh -8, Six1-Eya2 inh -13 and KCNH2 3.1 block 40.
For CN(C(=O)CSc1nnc(C(F)(F)F)n1N)C1CCS(=O)(=O)C1 (stereo unspecified) the results were KDM4E inh 3%, hERG WT inh 9, Six1-Eya2 inh 10, CtBP-E1A blk 5 and KCNH2 3.1 block 8.
Screening CN(C)CCCn1c(SCc2c(Cl)cccc2Cl)nnc1-c1ccncc1 returned hERG WT inh 2, Six1-Eya2 inh 5, CtBP-E1A blk -15 and KCNH2 3.1 block 25.
O=C(c1ccccc1)c1nn(-c2ccccc2)c(=O)cc1C(F)(F)F was read as KDM4E inh 5%, hERG WT inh 0, Six1-Eya2 inh inconclusive, CtBP-E1A blk -75* and KCNH2 3.1 block 1.
Screening CC1CCN(Cc2c(C(=O)N/N=C/c3ccc(OC(C)C)cc3)nnn2-c2nonc2N)CC1 returned hERG WT inh 1, Six1-Eya2 inh -10, CtBP-E1A blk 13 and KCNH2 3.1 block -112*.
For Cc1ccc([N+](=O)[O-])c(C)[n+]1C the results were KDM4E inh 18µM*, hERG WT inh -1, Six1-Eya2 inh 1 and KCNH2 3.1 block -4.
Screening O=C(Nc1cc(C(F)(F)F)ccc1-n1cncn1)c1cn2ccccc2n1 returned hERG WT inh -152*, Six1-Eya2 inh inconclusive, CtBP-E1A blk inconclusive and KCNH2 3.1 block -207*.
`Cc1[nH]n(-c2ccccc2)c(=O)c1N=Nc1ccc(F)cc1` gave hERG WT inh 30, Six1-Eya2 inh inconclusive, CtBP-E1A blk -26 and KCNH2 3.1 block -79*.
COC(=O)C1=C(C)N(Cc2ccccc2)C(=NCCc2cccnc2)N[C@H]1c1ccc(Br)cc1 was read as hERG WT inh -48, Six1-Eya2 inh 2, CtBP-E1A blk -10 and KCNH2 3.1 block -89*.
Screening C=CC(C)n1c(Br)nc2c1c(=O)[nH]c(=O)n2C (stereo unspecified) returned KDM4E inh 1%, hERG WT inh 6, Six1-Eya2 inh -1, CtBP-E1A blk -13 and KCNH2 3.1 block 24.
Cc1cc(N/N=C/c2ccccc2Br)nc2ccccc12 was read as KDM4E inh -23%, hERG WT inh -21, Six1-Eya2 inh 18, CtBP-E1A blk 6 and KCNH2 3.1 block -82*.
Screening CCCN=C1N/C(=C\c2ccco2)C(=O)N1c1ccccc1 returned KDM4E inh inconclusive, hERG WT inh -7, Six1-Eya2 inh 5, CtBP-E1A blk 12 and KCNH2 3.1 block 0.
For CN1CCc2c(c3ccccc3n2C)C1 the results were KDM4E inh 1%, hERG WT inh -1, Six1-Eya2 inh 1, CtBP-E1A blk 0 and KCNH2 3.1 block 8.
